Experimental findings from PubChem BioAssay AID1566 (Sanford-Burnham Center for Chemical Genomics, 2009) are described below.

The inhibition is the relative decrease from the control value, in per cent.

Each structure is given as a SMILES string. Hit rate of the full screen: of about 290,000 compounds, about 1,800 (0.62%) were called active. Rule as the data show it: active = inhibition above about 50%; inactive = the rest. The entries come from a sample that favours actives as a whole.

The assay can be described thus: NOD2 signaling inhibitors, cell-based, luminescence, uHTS, HEK293 (AID 1566). Particulars: HEK293 NOD2/NF-kB luciferase reporter, at 4 µM, stronger effect = higher value. A general note: Reporter assays use an easily measured gene product as a stand-in for the process of interest.
With `CCN(CC)c1ccc2cc(NC(=O)CCC(=O)O)c(=O)oc2c1`, the inhibition was 57.1% (active).

For the compound `COc1cc(C(=O)Nc2scc(-c3ccc(C)cc3)c2C(=O)O)cc(OC)c1OC`, the inhibition was 42.9% (inactive).

Take `Cc1ncc(CO)c(/C=N/NC(=O)c2ccc(O)cc2)c1O`: the inhibition was -8.9% (inactive).

With `FC(F)(F)c1cc(-c2ccccc2)nc2ncnn12`, the inhibition is -1.1% (inactive).

With `COc1ccc(-c2cnc(N)nc2-c2ccc(OCc3ccccc3)cc2O)cc1`, the inhibition is -4.2% (inactive).

As for `O=c1[nH]c(C2CCCN(S(=O)(=O)c3ccccc3)C2)nc2c1nnn2Cc1ccc2c(c1)OCCO2` (stereo not drawn), the inhibition was 21.7% (inactive).

Consider `O=C(CN1C(=O)c2ccccc2S1(=O)=O)c1ccccc1`, for which the inhibition was 52.5% (active).

In the case of `O=c1c2ccccc2cnn1CCOc1ccccc1`, the inhibition is 60.4% (active).

Regarding `COc1ccc(Cn2c(C3CC3)nc3ccc(NC(=O)c4ccco4)cc3c2=O)cc1`, the inhibition is -43.8% (inactive).

As to `Cc1cccc(C(=O)c2cnc3ccccc3c2-c2ccccc2)c1`, the inhibition is 1.1% (inactive).

In the case of `COc1ccc(S(=O)(=O)Nc2cccc(S(=O)(=O)N3CCCCCC3)c2)cc1`, the inhibition was -4.9% (inactive).

As for `O=C(Nc1nnc(C2CC2)s1)c1ccc(Cl)c(S(=O)(=O)N2CCc3ccccc3C2)c1`, the inhibition is 41.6% (inactive).

Take `O=C1CCN(C2CCN(Cc3nc(Cc4ccccc4F)no3)CC2)CCN1`: the inhibition is 5.8% (inactive).

For `COc1ccc(-c2cc(=O)oc3c(C)c(OCC(=O)NCC4CCC(C(=O)O)CC4)ccc23)cc1` (stereo not drawn), the inhibition was 23.3% (inactive).

With `COc1cc(C(=O)NCc2ccncc2)cc(OC)c1OC`, the inhibition is 10.3% (inactive).

`COc1ccc(OCC(=O)N/N=C/c2ccc(N(C)C)cc2)cc1`: the inhibition is -12.2% (inactive).

For the compound `CCOc1ccc(OCc2ccc(C(=O)N/N=C(\C)c3ccccn3)cc2)cc1`, the inhibition was 76.9% (active).

Take `Cc1ccc(/C=N/c2sc3c(c2C(N)=O)CCCC3)o1`: the inhibition is -59.1% (inactive).

With `O=C(Cc1ccc(Cl)cc1)Nc1ccccc1Sc1ccccc1`, the inhibition was 0.7% (inactive).

Take `COc1ccc(-c2nn(C)c(=O)c3ccccc23)cc1NC(=O)COc1ccc(C)cc1`: the inhibition was 53.6% (active).

For `CC(C)Cc1nc(N2CCN(C(=O)c3ccco3)CC2)c(C#N)c2c1CCC2`, the inhibition is 13.3% (inactive).

`Cc1ccc(NS(=O)(=O)c2cccc(C(=O)NNC(=O)c3cccn3C)c2)c(C)c1`: the inhibition is -2.3% (inactive).

For the compound `O=C(Oc1c(Cl)cc(Cl)c2cccnc12)c1cccc([N+](=O)[O-])c1`, the inhibition is 96.1% (active).

On to `c1ccc2c(c1)nc(-c1ccncc1)n2CCNc1nc(CN2CCCCC2)cs1`, for which the inhibition is 18.5% (inactive).

Consider `O=C(NC1CCCCCC1)c1ccc(OCC2CCCO2)cc1` (stereo not drawn), for which the inhibition was -82% (inactive).

In the case of `Cc1nnn(C23C[C@@H]4C[C@@H](CC(C(=O)N5CCN(c6ccccc6)CC5)(C4)C2)C3)n1`, the inhibition was -0.7% (inactive).

On to `O=C(NC1CCCc2ccccc21)c1ccc([N+](=O)[O-])cc1` (stereo not drawn), for which the inhibition is 1.7% (inactive).

Consider `CC(=O)Oc1cccc(NC(=O)c2ccc3c(c2)C(=O)N(CC(C)C)C3=O)c1`, for which the inhibition was -7.8% (inactive).

For `COC(=O)c1ccc(OCC2c3cc(OC)c(OC)cc3CCN2C(C)=O)cc1` (stereo not drawn), the inhibition is 6.9% (inactive).

Regarding `CC(=O)Nc1ccc(S(=O)(=O)Nc2ccc3ccccc3n2)cc1`, the inhibition is 10.8% (inactive).

For `COc1ccccc1N1CCN(C(=O)C2CCN(S(=O)(=O)c3ccc4c(c3)CC(C)N4C(=O)C3CC3)CC2)CC1` (stereo not drawn), the inhibition was 27% (inactive).

For `CCN=C1S/C(=C\c2ccc(-c3cccc(C(=O)O)c3)o2)C(=O)N1CC`, the inhibition is -81.2% (inactive).

As to `COc1ccc(-c2csc(/C(C#N)=C\c3ccc(OC)c([N+](=O)[O-])c3)n2)cc1`, the inhibition was 25.7% (inactive).

Regarding `O=C(NCc1ccccc1F)C1CCCN1C(=O)Nc1cccc(F)c1` (stereo not drawn), the inhibition was -1.7% (inactive).

`O=C(N/N=C/c1ccc([N+](=O)[O-])o1)C1CC1`: the inhibition is 23.5% (inactive).

On to `Cc1ccc(OCc2cc(C(=O)N3CCN(C)C[C@@H]3c3ccccc3)no2)cc1C`, for which the inhibition was -27.5% (inactive).

Consider `COc1cc2ncnc(NCc3ccccc3)c2cc1OC`, for which the inhibition was -17.4% (inactive).

In the case of `CSc1ncccc1C(=O)OCC(=O)c1cc(C)n(CC2CCCO2)c1C` (stereo not drawn), the inhibition is 5.9% (inactive).

For `CCn1nc(C(=O)OCC(=O)c2cc(C)n(Cc3cccs3)c2C)c2ccccc2c1=O`, the inhibition was -20.7% (inactive).

Consider `COc1ccc(/C=N/N2C(=O)CSC2=S)cc1`, for which the inhibition is -23.8% (inactive).

Take `O=C(O)c1ccc(-n2cc(-c3cc4ccccc4oc3=O)[nH]c2=S)cc1`: the inhibition was 27.5% (inactive).

`c1cncc(CNc2ncnc3sccc23)c1`: the inhibition was 21.1% (inactive).

As for `COc1cccc(/C=N/Nc2ccc(S(=O)(=O)O)cc2)c1O`, the inhibition was 15.4% (inactive).

Consider `Cc1nn(-c2cc(N3CCCCC3)ccc2[N+](=O)[O-])c(=O)c2ccccc12`, for which the inhibition is -6.2% (inactive).

In the case of `Nn1c(-c2ccc(F)cc2)nc2ccccc2c1=O`, the inhibition was 12.9% (inactive).

With `Cc1cnc(C(=O)Nc2ccc(N3CCOCC3)cc2)cn1`, the inhibition is -3.6% (inactive).

On to `O=C1NN=C(c2ccccc2)CC1c1c[nH]c2ccccc12` (stereo not drawn), for which the inhibition is -14% (inactive).

As for `COCCCn1c(SCC(=O)Nc2ccc(NC(C)=O)cc2)nc2sc3c(c2c1=O)CCC3`, the inhibition was 11.9% (inactive).

In the case of `CC(C)c1ccc(C(C)NCCS(=O)(=O)c2ccc(Br)cc2)cc1` (stereo not drawn), the inhibition is -12.3% (inactive).

Take `COc1ccc(-c2nc(CSCC(=O)NCc3ccco3)c(C)o2)cc1`: the inhibition was -2% (inactive).

As to `O=C(CN1CCN(S(=O)(=O)c2ccc(Cl)cc2)CC1)NC1CCCC1`, the inhibition is -2.2% (inactive).

`Cc1cnc(NC(=O)c2c(-c3ccccc3)noc2C)s1`: the inhibition was 5.6% (inactive).

On to `COc1ccc(N=Cc2cc(Cc3ccccc3Cl)cc([N+](=O)[O-])c2O)cc1OC`, for which the inhibition was -10.2% (inactive).

In the case of `COc1ccc(NC(=O)c2ccc3c(c2)NC(=O)CS3)cc1S(=O)(=O)Nc1ccc(Br)cc1`, the inhibition was 3.4% (inactive).

As for `Nc1nc(Nc2cccc(Cl)c2)nc(NCCO)c1[N+](=O)[O-]`, the inhibition was 15.3% (inactive).

As for `N#Cc1c(-c2ccccc2)cc(-c2ccccc2)nc1SCc1nnc(-c2ccccc2)o1`, the inhibition is 15.7% (inactive).

As for `Oc1ccc(N=Nc2ccc3c(c2)OCCO3)c2ncccc12`, the inhibition is -8.2% (inactive).

In the case of `C=C(C)C(=O)Oc1ccc(N2C(=O)[C@@H]3C4C=CC(C4)[C@@H]3C2=O)cc1`, the inhibition is -1.5% (inactive).

On to `CCn1c(=O)cc(OCC(=O)N2CCc3ccccc32)c2ccccc21`, for which the inhibition was 17.9% (inactive).

For `COc1cc(C(=O)Nc2ccccc2N2CCOCC2)ccc1OCc1c(C)noc1C`, the inhibition is 1.5% (inactive).

As for `Cc1ccc(NC(=S)N2CCC(NC(=O)c3ccccc3)CC2)cc1`, the inhibition was 93% (active).

As to `COc1cc(/C=C2\CCOC2=O)cc(OC)c1OC`, the inhibition was -11.1% (inactive).

Regarding `Cc1nc(SCc2ccc(F)cc2)c2oc3ccccc3c2n1`, the inhibition is 11.8% (inactive).

Consider `CCC(C)[C@H](NC(=O)C1CC(=O)N(c2ccc(OC)cc2)C1)C(=O)N1CCCCC1` (stereo partly drawn), for which the inhibition was 12.9% (inactive).

Regarding `O=c1cc(O)c2sc(Nc3cccc(C(F)(F)F)c3)nc2[nH]1`, the inhibition was 16.5% (inactive).

As to `CNC(=S)NC1CC2CCC(C1)N2Cc1ccccc1` (stereo not drawn), the inhibition is 0.2% (inactive).

As to `CNC(C)C#Cc1ccc2c(=O)c3c(OC)cccc3oc2c1` (stereo not drawn), the inhibition is -33.5% (inactive).

Turning to `Cc1cnnn1-c1cccc([N+](=O)[O-])c1`, the inhibition was -9.2% (inactive).

As for `COc1ccc(N2CC(C(=O)N3CCN(c4ccccc4OC)CC3)CC2=O)cc1` (stereo not drawn), the inhibition was 12.7% (inactive).

As for `O=C(CSc1nnc(CNC(=O)c2ccco2)o1)Nc1ccc(OC(F)(F)F)cc1`, the inhibition is 9.8% (inactive).

As for `Cc1nnsc1C(=O)NC1CCCc2c1cnn2-c1ccc(F)cc1F` (stereo not drawn), the inhibition is 49.3% (inactive).

Consider `CS(=O)(=O)N(CC(=O)NCCSCc1ccccc1Cl)c1ccc(F)cc1`, for which the inhibition was 3% (inactive).

Consider `C=CCc1ccccc1OCC(=O)NNC(=S)NCc1ccccc1`, for which the inhibition was 64.8% (active).

`COc1ccccc1OCC(=O)N1CCCC(Nc2ccc(C)c(C)c2)C1` (stereo not drawn): the inhibition is 16.3% (inactive).

In the case of `CC(=O)c1cccc(NC(=O)N2CCCCCC2)c1`, the inhibition is 6.3% (inactive).

`C/C(=N/NC(=O)CN1CCN(Cc2ccccc2Cl)CC1)c1cccs1`: the inhibition was 20% (inactive).

As for `CCOC(=O)c1sc2nc(C)nc(NCc3ccc(F)cc3)c2c1C`, the inhibition was 45.8% (inactive).

In the case of `CCCCCN1C=CC(=C2C(=O)c3ccccc3C2=O)C=C1`, the inhibition is 73.5% (active).

For the compound `CCCN1C2CCCC1CC(NC(=O)C1CCCCC1)C2` (stereo not drawn), the inhibition is -3.5% (inactive).

On to `CC(=O)Nc1ccc(NC(=O)CSc2nc3c([nH]c4ccccc43)c(=O)n2-c2ccccc2F)cc1`, for which the inhibition was 34.3% (inactive).

With `Cc1cc2c(c(=O)o1)C(C(C)C)C(C#N)=C(N)O2` (stereo not drawn), the inhibition was 6.9% (inactive).

As for `CCN(CC)S(=O)(=O)c1ccc(C)c(NC(=O)/C=C/c2cccs2)c1`, the inhibition is -13.1% (inactive).

Take `N#Cc1ccccc1NC(=O)C1SC(=Nc2ccccc2)C(C(=O)Nc2ccc(Cl)cc2)=C1N` (stereo not drawn): the inhibition was 50.7% (active).

On to `NC(=O)CN1CCN(CCN2C(=O)c3cccc4cccc(c34)C2=O)CC1`, for which the inhibition was 1.7% (inactive).

As for `Cc1ccc(-n2c(-c3ccccc3)c[n+]3c2CCc2ccccc2-3)c(C)c1`, the inhibition is 56.2% (active).

As to `CCOc1ccccc1-c1cc(C(=O)N/N=C/c2ccc(O)c(OC)c2)c2ccccc2n1`, the inhibition was -16.4% (inactive).

In the case of `CCN(CC)c1ccc(/C=N/N2CCN(Cc3ccccc3Cl)CC2)cc1`, the inhibition is 4.7% (inactive).

For the compound `CCCNC(=S)N1CCC(C(=O)c2ccc(OC)cc2)CC1`, the inhibition was 15.3% (inactive).

As to `O=C(OCCN=C1NS(=O)(=O)c2ccccc21)c1ccncc1`, the inhibition was -0.9% (inactive).

Regarding `Cc1ccc(C(=O)N/C(=C\c2ccc(-c3ccccc3[N+](=O)[O-])o2)C(=O)NCCCN2CCOCC2)cc1`, the inhibition is 38.2% (inactive).

Take `CCN(CC)S(=O)(=O)c1cc(NC(=O)C(CC(C)C)NC(N)=O)ccc1C` (stereo not drawn): the inhibition was 57.5% (active).

In the case of `CCc1oc2ccccc2c1C(=O)CCN1CCCCC1`, the inhibition was 3.9% (inactive).

Take `Cc1ccc(-c2nc(-c3ccccn3)no2)cc1Cl`: the inhibition was 47.8% (inactive).
